# Reference: the supplement of paper PMC7724964
# Molecular target: PPIE 138-301 Pro_isomerase (domain begin residue: 138, domain end residue: 301), Q9UNP9
# Experiment: phage ELISA signal ratio (GST-PRM binding over GST background); higher = stronger binding of peptide-phage to the PRM
# Summary of the method: (§1)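 Five rounds of selection were carried out against human peptide recognition domains fused to the C-terminus of glutathione S-transferase (GST) and expressed in 96-well plates. The M13 phage library presented randomized hexadecapeptides, cysteine-free and glycine-flanked, on the gene-8 major coat protein. For each value, the phage ELISA signal on the GST-domain fusion was divided by the signal on GST alone.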
# Chain of PPIE 138-301 Pro_isomerase (domain begin residue: 138, domain end residue: 301), Q9UNP9 (Q9UNP9 whole entry): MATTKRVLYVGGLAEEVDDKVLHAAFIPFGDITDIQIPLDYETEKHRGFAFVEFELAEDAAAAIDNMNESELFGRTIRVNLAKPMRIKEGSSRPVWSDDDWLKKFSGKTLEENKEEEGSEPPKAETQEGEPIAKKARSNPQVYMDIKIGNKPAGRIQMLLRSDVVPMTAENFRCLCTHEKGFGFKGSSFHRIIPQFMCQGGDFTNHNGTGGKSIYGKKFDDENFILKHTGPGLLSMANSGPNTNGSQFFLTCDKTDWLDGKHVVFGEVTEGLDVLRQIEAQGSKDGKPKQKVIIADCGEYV
row,Binder,phage ELISA signal ratio
1,ESWGPMEQHSYTEQTE,5.43
2,VYDFIGPQPQTNMASI,21.8
3,HEMFGPQEQSQHMMEW,4.73
4,ENHVPWVPEARWTTPQ,7.51
5,EPTFGPQPQVFFSTNP,17
6,PMTWEMWQIDSAQQTV,8.08
7,SDVYGPHAHPVHYQDE,8.93
8,PLMMPPEPHWVVNLGI,10.5

# Molecular target: T1, PPARG 233-505 Hormone_recep (domain begin residue: 233, domain end residue: 505), P37231
# T1 chain: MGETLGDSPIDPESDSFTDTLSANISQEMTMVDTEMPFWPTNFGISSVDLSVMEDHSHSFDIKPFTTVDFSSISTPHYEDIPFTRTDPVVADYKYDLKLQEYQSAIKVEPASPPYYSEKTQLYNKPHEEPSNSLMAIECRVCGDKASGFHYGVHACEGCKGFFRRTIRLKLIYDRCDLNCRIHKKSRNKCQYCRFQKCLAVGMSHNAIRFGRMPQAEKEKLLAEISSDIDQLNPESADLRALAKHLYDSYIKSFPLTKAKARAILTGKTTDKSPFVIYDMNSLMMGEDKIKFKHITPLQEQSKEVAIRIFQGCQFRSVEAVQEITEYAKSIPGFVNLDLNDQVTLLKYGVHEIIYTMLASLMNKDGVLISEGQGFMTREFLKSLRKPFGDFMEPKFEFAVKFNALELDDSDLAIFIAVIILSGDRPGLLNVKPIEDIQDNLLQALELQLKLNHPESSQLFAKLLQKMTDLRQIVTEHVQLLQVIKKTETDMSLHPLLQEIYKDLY
# Experiment: as above
# Summary of the method: as §1
row,Binder,phage ELISA signal ratio
1,PSEDVSWWWQQHLMDI,17.6
2,LHPMLTDMLAPNHMEV,18.6
3,PESWWESWMMDHEWGS,24.5

# Molecular target: RANBP1 39-170 Ran_BP1 (domain begin residue: 39, domain end residue: 170), P43487
# Experiment: as above
# Summary of the method: as §1
# Chain of RANBP1 39-170 Ran_BP1 (domain begin residue: 39, domain end residue: 170), P43487 (P43487 whole entry): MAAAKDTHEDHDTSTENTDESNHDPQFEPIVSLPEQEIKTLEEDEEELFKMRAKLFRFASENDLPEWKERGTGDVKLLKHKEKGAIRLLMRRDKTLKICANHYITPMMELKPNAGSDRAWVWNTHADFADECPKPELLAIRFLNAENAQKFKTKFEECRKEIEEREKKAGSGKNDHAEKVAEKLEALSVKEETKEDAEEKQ
row,Binder,phage ELISA signal ratio
1,WDVALPQEIVWELADK,7.66
2,YGMRLPEASQMETWFL,6.18
3,WRMELPVQNHMEVMDL,6.12
4,WDMTLPVLTNHELAYL,9.02
5,WLVPLPWEETWQNMSL,5.79
6,GTEWWQQMALPPDVVV,7.62
7,WEHLYPWMIPLPGTGV,6.24
8,WELALPAEHHEHYWSN,4.36
9,VSDMRGVPDSFMDVWD,5.06

# Molecular target: T2, RALA 11-183 Ras (domain begin residue: 11, domain end residue: 183), P11233
# T2 chain: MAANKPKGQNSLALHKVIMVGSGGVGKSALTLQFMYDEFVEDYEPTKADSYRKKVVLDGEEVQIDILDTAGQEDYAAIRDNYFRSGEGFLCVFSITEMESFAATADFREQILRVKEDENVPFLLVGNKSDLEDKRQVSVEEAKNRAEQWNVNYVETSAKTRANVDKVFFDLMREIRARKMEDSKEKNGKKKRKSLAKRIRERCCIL
# Experiment: as above
# Summary of the method: as §1
row,Binder,phage ELISA signal ratio
1,LTHEQMLWQLMDALSE,19.4
2,LYQEVFEYQGWLCMDL,32.5

# Molecular target: T3, PUF60 460-559 RRM_3 (domain begin residue: 460, domain end residue: 559), Q9UHX1
# T3 chain: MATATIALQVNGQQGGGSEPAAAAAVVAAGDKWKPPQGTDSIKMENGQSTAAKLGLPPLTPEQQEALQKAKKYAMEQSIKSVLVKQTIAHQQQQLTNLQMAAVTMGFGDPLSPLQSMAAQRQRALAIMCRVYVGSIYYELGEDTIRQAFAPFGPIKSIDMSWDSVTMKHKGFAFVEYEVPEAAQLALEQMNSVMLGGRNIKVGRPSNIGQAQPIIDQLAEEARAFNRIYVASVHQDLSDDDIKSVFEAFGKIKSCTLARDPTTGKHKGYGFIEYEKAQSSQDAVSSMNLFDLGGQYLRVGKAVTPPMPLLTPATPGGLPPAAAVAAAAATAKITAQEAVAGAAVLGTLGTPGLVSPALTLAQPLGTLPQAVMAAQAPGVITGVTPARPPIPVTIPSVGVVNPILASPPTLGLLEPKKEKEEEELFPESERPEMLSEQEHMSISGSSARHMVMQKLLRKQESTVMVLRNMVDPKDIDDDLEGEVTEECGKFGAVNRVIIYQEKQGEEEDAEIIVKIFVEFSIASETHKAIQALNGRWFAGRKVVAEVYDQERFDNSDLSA
# Experiment: as above
# Summary of the method: as §1
row,Binder,phage ELISA signal ratio
1,WSSKWDVIDKDYGIMH,7.28
2,SRWDQQPGQWIKLSEN,12
3,MNWGEMWDVRDDQVMV,7.64
4,NKWDMEHWDTEYRSPV,4.03
5,TQGKWDMQPTDMHYLS,13.2

# Molecular target: T4, PPWD1 486-646 Pro_isomerase (domain begin residue: 486, domain end residue: 646), Q96BP3
# T4 chain: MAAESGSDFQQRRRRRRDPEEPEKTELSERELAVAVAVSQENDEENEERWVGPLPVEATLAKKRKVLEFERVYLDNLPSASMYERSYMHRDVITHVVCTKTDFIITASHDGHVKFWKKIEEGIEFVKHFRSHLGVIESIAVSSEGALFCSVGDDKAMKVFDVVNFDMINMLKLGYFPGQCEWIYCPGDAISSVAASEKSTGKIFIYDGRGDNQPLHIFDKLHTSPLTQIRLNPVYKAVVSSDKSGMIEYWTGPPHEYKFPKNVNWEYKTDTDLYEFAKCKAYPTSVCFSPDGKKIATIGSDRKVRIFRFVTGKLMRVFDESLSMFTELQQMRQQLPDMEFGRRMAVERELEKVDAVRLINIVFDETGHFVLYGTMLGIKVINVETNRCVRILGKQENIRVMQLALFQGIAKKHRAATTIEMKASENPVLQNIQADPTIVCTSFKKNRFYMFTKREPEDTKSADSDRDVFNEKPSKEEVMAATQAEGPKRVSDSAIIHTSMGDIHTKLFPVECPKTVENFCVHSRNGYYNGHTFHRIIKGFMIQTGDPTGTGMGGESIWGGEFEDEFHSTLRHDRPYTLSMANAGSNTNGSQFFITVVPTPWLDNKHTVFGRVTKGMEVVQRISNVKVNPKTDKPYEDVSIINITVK
# Experiment: as above
# Summary of the method: as §1
row,Binder,phage ELISA signal ratio
1,AVSWGPQWHDFQWALM,8.34

# Molecular target: T5, RAB5A 15-188 Ras (domain begin residue: 15, domain end residue: 188), P20339
# T5 chain: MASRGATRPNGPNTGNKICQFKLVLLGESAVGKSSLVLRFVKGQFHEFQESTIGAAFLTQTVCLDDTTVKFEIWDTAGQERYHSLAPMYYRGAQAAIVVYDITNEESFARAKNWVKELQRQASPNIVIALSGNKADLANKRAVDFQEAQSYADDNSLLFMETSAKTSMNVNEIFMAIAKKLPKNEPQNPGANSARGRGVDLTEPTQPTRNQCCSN
# Experiment: as above
# Summary of the method: as §1
row,Binder,phage ELISA signal ratio
1,WDLAEWEMIWQDYMNH,5.62
